Measured values taken from PubChem BioAssay (NCI).
The panel holds about 79,000 compounds, 15% with a hit somewhere; the sample as a whole holds those more often. A number with no mark means an inactive call. Activity calls are given as the source filed them. Rule as the data show it: active = growth inhibition above about 70%; inactive = the rest.

Test: NCI Yeast Anticancer Drug Screen. Data for the mlh1 rad18 strain (AID 175)
Settings: S. cerevisiae mlh1 rad18 strain growth inhibition; at 50.0 µM; hits give high values
Method in brief: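 Test agents were incubated with a yeast strain of defined genotype (DNA damage repair defect). Inhibition of growth was derived by comparison with vehicle-exposed cultures.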

SMILES	growth inhibition
OC1C2COc3nc4ccccc4n3C(O2)C1O (configuration not stated)	-7.05%
CN(C)CC1Cc2ccsc2C1=O (configuration not stated)	99.2% (active)
CCCC(O)C[N+](=O)[O-] (configuration not stated)	11.8%
CC1=NC(C)=C(/C(C)=N/NC(=O)c2ccccc2O)C(C)/C1=C(/C)NNC(=O)c1ccccc1O (configuration not stated)	80% (active)
O=[N+]([O-])c1cccc(S(=O)(=O)N/N=C/c2cc(I)cc([N+](=O)[O-])c2O)c1	45.9%
CNC(=O)OC(C)CN1c2ccccc2Sc2ccc(Cl)cc21 (configuration not stated)	88.2% (active)
O=[N+]([O-])c1ccc(NSc2ccccc2)cc1	88.2% (active)
CCOc1ccc2c(c1)nc1ccccc1[n+]2CC	44.2%
O=C1C=CC(=O)c2c(O)c(N3CCN(CCO)CC3)c(Cl)c(O)c21	88.8% (active)
O=C1CSC(c2cccc([N+](=O)[O-])c2)N1c1ccc(-c2ccc(-n3c(-c4ccccc4)nc4ccccc4c3=O)cc2)cc1 (configuration not stated)	83.2% (active)
CCC(=O)c1ccc2ccc3ccccc3c2c1	50.9%
N#CSCc1c(Cl)cccc1Cl	79.8% (active)
O=[N+]([O-])/C(C(Cl)=C(Cl)Cl)=C(/Sc1ccccc1)N1CCOCC1	83.2% (active)
COc1c2occc2c(OC)c2c(C)c(C(=O)OCCN3CCOCC3)oc12	66.2%
COc1cnn(-c2ccccc2)c(=O)c1SCc1ccc(Cl)c(Cl)c1	37.4%
COc1ccc(/C=C/c2c[n+]([O-])ccc2[N+](=O)[O-])cc1	98% (active)
CS(=O)(=O)OCCCN(CCCOS(C)(=O)=O)c1ccc(C=Nc2ccc(-c3csc(COc4ccc(Br)cc4Br)n3)cc2)cc1	90.7% (active)
